This note sets out measurements from PubChem BioAssay (EPA / NIEHS).

Inconclusive results are not listed. Activity calls are given as the source filed them. Rule for the calls: active = hit-call score of the fitted dose curve at least 0.9, where 1 is the maximum; inconclusive = response in the unintended direction; inactive = score below 0.9.

Sequence of Cellular tumor antigen p53 (Homo sapiens) (P04637 whole entry, looked up): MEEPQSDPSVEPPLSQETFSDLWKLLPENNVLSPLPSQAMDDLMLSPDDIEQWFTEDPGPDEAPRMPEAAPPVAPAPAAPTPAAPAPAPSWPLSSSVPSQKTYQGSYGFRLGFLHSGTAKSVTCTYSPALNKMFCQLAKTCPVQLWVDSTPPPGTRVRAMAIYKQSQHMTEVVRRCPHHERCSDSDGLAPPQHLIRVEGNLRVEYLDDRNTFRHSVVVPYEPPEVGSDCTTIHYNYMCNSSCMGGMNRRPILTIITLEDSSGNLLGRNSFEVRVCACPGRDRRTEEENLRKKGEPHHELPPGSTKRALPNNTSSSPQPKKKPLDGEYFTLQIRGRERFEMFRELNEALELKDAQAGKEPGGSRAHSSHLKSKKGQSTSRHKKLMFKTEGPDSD

For the experiment, the target named is Cellular tumor antigen p53 (Homo sapiens) (UniProt P04637). Description: TOX21_p53_BLA_p4_ratio: Tox21 HCT-116 p53 Agonism Beta-lactamase Assay, Ratio, Phase 4 (AID 2283601). The method in brief:
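HCT-116 p53 beta-lactamase reporter cells (4000/well) preincubated 5 h, then compound (217-fold dilution of DMSO stock) for 16 h at 37C. CCF4-AM substrate added 2 h at room temperature; 460/530 nm emission ratio fitted upward versus DMSO.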
Regarding `CC1=C(/C=C/C(C)=C/C=C/C(C)=C/C(=O)O)C(C)(C)CCC1`, the result was inactive.

As for `CCOC(=O)CC(O)(CC(=O)OCC)C(=O)OCC`, the result was inactive.

A word on the AC50: it is the concentration giving half of the maximal activity seen. With `NC(=O)N(O)[C@@H]1C=C[C@H](Oc2cccc(Oc3ccc(F)cc3)c2)C1`, the AC50 was 74.5 µM (active).

For `CCCCCCCCCCCCCCCS(=O)(=O)Oc1ccccc1`, the outcome was inactive.

`CC(=O)NC1(c2cccc(F)c2)CCN(CC[C@@]2(c3ccc(Cl)c(Cl)c3)CN(c3ccccc3)C(=O)CO2)CC1`: the AC50 was 65 µM (active).

For the compound `Cc1cc(C)c(O)c(C)c1`, the outcome was inactive.

In the case of `CC(C)(C)c1cccc(C(C)(C)C)c1O`, the result was inactive.

Regarding `CCCOc1sc(C(=O)N2CCC(c3cc(CN)ccc3F)CC2)c(C)c1Br`, the concentration at half-maximal activity (AC50) was 72.2 µM (active).

Regarding `CC(O)C(=O)O` (stereo unspecified), the outcome was inactive.

As to `CCN(CC)CCNc1ccc(CNC=O)c2sc3ccc(OC)cc3c(=O)c12`, the AC50 was 12.1 µM (active).

Regarding `CCc1nn(C2CCCCC2)c2cc(C3(C#N)CCC(C(=O)O)CC3)ccc12` (stereo unspecified), the AC50 is 75.2 µM (active).

As for `CC(=O)CC(C)(C)O`, the result was inactive.

As to `OCCC(F)(F)C(F)(F)C(F)(F)C(F)(F)C(F)(F)C(F)(F)C(F)(F)C(F)(F)F`, the outcome was inactive.

In the case of `CCCCCCC(=O)O`, the outcome was inactive.

Regarding `COC(=O)CCCCC(=O)OC`, the outcome was inactive.

As for `C=C(C)C(=O)OCCC(F)(F)C(F)(F)C(F)(F)C(F)(F)C(F)(F)C(F)(F)F`, the result was inactive.

As for `CC(C)CCCCCCOC(=O)CCCCC(=O)OCCCCCCC(C)C`, the outcome was inactive.

As for `c1ccc2c(c1)ccc1ccccc12`, the result was inactive.

Consider `OCCC(F)(F)C(F)(F)C(F)(F)C(F)(F)C(F)(F)C(F)(F)F`, for which the result was inactive.

For the compound `ClC1=C(Cl)C(Cl)(Cl)C(Cl)=C1Cl`, the outcome was inactive.

With `CN(C)C=O`, the outcome was inactive.
